Source: PubChem BioAssay (National Center for Advancing Translational Sciences (NCATS))
Only some compounds are listed: those with a hit (about 9.9% of all), similar ones and a draw of the others.
HPGD block: qHTS Assay for Inhibitors of HPGD (15-Hydroxyprostaglandin Dehydrogenase); 15-hydroxyprostaglandin dehydrogenase [NAD(+)] (Homo sapiens), P15428; AID 894, 2007; Potency, µM, actives largely listed as inhibitors; 150,000 tested, 4.3% active; purified HPGD, NADH fluorescence kinetic, PGE2 substrate
Target sequence (P15428 whole entry, looked up): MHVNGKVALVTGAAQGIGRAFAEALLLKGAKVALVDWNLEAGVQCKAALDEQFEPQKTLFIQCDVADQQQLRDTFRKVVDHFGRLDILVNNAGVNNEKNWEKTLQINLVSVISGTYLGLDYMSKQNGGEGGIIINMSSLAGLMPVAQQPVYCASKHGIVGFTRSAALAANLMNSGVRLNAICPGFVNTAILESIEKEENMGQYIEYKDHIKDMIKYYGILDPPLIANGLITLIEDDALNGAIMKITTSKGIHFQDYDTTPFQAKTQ
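20 nM HPGD preincubated 15 min at room temperature with compound in 50 mM Tris-HCl pH 8, 0.01% Tween 20. Started with 1 mM NAD+ and 30 uM prostaglandin E2; NADH fluorescence (360/450 nm) read 5 times over 30-s intervals, last minus first.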
Tau ThT inhib: qHTS for Inhibitors of Tau Fibril Formation, Thioflavin T Binding. Microtubule-associated protein tau (Homo sapiens), P10636. recombinant tau K18 P301L, heparin-induced fibrillization, ThT fluorescence. Potency, µM (titrated, usually from 57.4 µM), most hits filed as inhibitors. 270,000 tested, 2.1% active. AID 1460, 2008; active means well fitted curve in the direction sought with a large enough effect; inconclusive means small, poorly fitted or top-dose-only effect, or another doubt; inactive means no such curve, though single readings can be large; an effect the other way counts as inactive or inconclusive; further: nearly all actives have a fitted effect of over 55% in size
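Recombinant human tau K18 fragment […] carrying P301L, 15 uM unlabeled plus 0.24 uM Alexa 594-labeled, was fibrillized with 20 uM heparin in 100 mM sodium acetate pH 7 for 6 hr at 37 C; 30 uM ThT fluorescence read after 1 hr.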
KDM4E inh: qHTS Assay for Inhibitors of Human Jumonji Domain Containing 2E (JMJD2E); Lysine-specific demethylase 4E (Homo sapiens), B2RXH2; JMJD2E catalytic domain, FDH-coupled NADH fluorescence (FDH is formaldehyde dehydrogenase); Potency, µM (highest dose often 57.1 µM), actives largely listed as inhibitors; 230,000 tested, 1.6% active; further: nearly all actives have a fitted effect of over 50% in size
ALDH1A1 block: qHTS Assay for Inhibitors of Aldehyde Dehydrogenase 1 (ALDH1A1); 220,000 tested, 7.3% active; Purified ALDH1A1, NADH fluorescence, propionaldehyde substrate; AID 1030, 2008; Potency, µM (highest dose often 75.3 µM), actives largely listed as inhibitors; Aldehyde dehydrogenase 1A1 (Homo sapiens), P00352
Target sequence (P00352 whole entry, looked up): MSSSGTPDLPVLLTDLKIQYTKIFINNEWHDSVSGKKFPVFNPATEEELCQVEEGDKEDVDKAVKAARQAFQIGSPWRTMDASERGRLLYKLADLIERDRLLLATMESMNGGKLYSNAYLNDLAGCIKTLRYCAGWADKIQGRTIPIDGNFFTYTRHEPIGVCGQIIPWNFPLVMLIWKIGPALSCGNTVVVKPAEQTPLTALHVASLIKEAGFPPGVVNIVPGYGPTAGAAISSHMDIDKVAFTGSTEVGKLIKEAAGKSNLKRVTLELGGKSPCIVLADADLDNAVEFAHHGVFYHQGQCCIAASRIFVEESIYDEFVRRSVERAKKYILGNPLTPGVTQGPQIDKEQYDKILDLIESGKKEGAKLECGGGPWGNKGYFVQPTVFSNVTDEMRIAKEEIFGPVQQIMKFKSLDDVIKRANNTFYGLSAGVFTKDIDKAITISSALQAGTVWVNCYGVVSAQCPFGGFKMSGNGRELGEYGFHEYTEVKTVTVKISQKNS
Tau fluor cs: Counterscreen qHTS for Inhibitors of Tau Fibril Formation, Fluorescence Polarization | Potency, µM (series often up to 57.7 µM) | tau K18 P301L (four-repeat tau fragment) Alexa594 fluorescence, heparin fibrillization | AID 1463, 2008 | 280,000 tested, 0.93% active; active means well fitted curve in the direction sought with a large enough effect; inconclusive means small, poorly fitted or top-dose-only effect, or another doubt; inactive means no such curve, though single readings can be large; an effect the other way counts as inactive or inconclusive; further: nearly all actives have a fitted effect of over 55% in size
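Human K18 P301L tau (15 uM unlabeled plus 0.24 uM Alexa 594-labeled, final) in 100 mM sodium acetate pH 7 was mixed with compound and 20 uM heparin and incubated 6 hr at 37 C.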
Tau fibril FP: qHTS for Inhibitors of Tau Fibril Formation, Fluorescence Polarization. Microtubule-associated protein tau (Homo sapiens), P10636. AID 1468, 2008. K18 P301L tau heparin fibrillization, Alexa594 FP, 6 h. Potency, µM (highest dose often 57.7 µM), usual class: inhibitors. 280,000 tested, 0.39% active; active means well fitted curve in the direction sought with a large enough effect; inconclusive means small, poorly fitted or top-dose-only effect, or another doubt; inactive means no such curve, though single readings can be large; an effect the other way counts as inactive or inconclusive; further: nearly all actives have a fitted effect of over 55% in size
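Compound effects on tau fibrillization are measured by Alexa 594 fluorescence polarization (ex 555, em 632 nm). K18 P301L tau is used at 15 uM with 0.24 uM labeled tracer, and 20 uM heparin induces aggregation over 6 hr at 37 C.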
Of the large screens only hits and unclear results are named; the others gave an inactive call; ! = not active in a repeat; [ ] = dose if it differs, or a comment. Unless noted, the call rests on the fitted dose curve; in most records, active means well fitted inhibition curve with a large enough effect (not every such curve was filed as active); inconclusive means small, poorly fitted or top-dose-only effect, or another doubt; inactive means no such curve, though single readings can be large or run the other way.

Cc1ccc(-n2ncc3c(=O)[nH]c(SCC(=O)N4CCCC4)nc32)cc1C	HPGD block 15.8µM
S=c1[nH]c2ccc(Cl)cc2[nH]1	HPGD block 10µM, ALDH1A1 block 8.9µM
COc1ccc(/C=C/C(=O)c2cc3cccc(OC)c3oc2=O)cc1	Tau ThT inhib 7.1µM, KDM4E inh inconclusive, ALDH1A1 block inconclusive (no result: HPGD block)
COc1cccc(CN(c2ccc3c(c2)CCC3)S(=O)(=O)c2ccc(-n3cnnn3)c(OC)c2)c1	ALDH1A1 block 2.5µM
CC(C(=O)N1CCCCC1)n1sc2ccccc2c1=O (stereo not given)	HPGD block 3.5µM
CC1(C)CC(CCC(=O)NC(=S)Nc2ccccc2Cl)C(=O)O1 (stereo not given)	ALDH1A1 block 13µM (no result: HPGD block)
C#C[C@]1(OC(C)=O)CCC2C3CCC4=CC(=O)CCC4C3CC[C@]21C (stereo not given in full)	Tau ThT inhib inconclusive
CN1C(=O)SC(Nc2ccccc2)C1=O (stereo not given)	ALDH1A1 block 31.6µM
Cc1ccc(CNC(=O)C(=O)NCC(c2ccco2)S(=O)(=O)c2ccc(C)cc2)cc1 (stereo not given)	none (no result: HPGD block, KDM4E inh, ALDH1A1 block)
Cc1ccc2nc(SCC(=O)Nc3ccc4c(c3)OCCO4)[nH]c2c1	Tau ThT inhib inconclusive, ALDH1A1 block inconclusive, Tau fluor cs inconclusive
COC(=O)CCCC1=CC2=CC(=O)C(C)(OC(=O)c3cccs3)C(=O)C2=CN1Cc1ccccc1 (stereo not given)	Tau ThT inhib 13µM!, Tau fibril FP inconclusive
O=C1CC(N2CCC(c3nc4ccccc4[nH]3)CC2)C(=O)N1Cc1ccccc1 (stereo not given)	ALDH1A1 block inconclusive
CN(C)c1ccc(-c2cncnc2Nc2ccccc2)cc1	ALDH1A1 block 25.1µM (no result: HPGD block, Tau ThT inhib, KDM4E inh, Tau fluor cs, Tau fibril FP)
O=C(Nc1ncccc1Cl)C(Sc1ccccc1)c1ccccc1 (stereo not given)	none
COc1cc(/C=C2\CC/C(=C\c3ccc(OCCO)c(OC)c3)C2=O)ccc1OCCO	Tau ThT inhib 14µM, ALDH1A1 block inconclusive, Tau fibril FP inconclusive (no result: HPGD block)
Cc1cc(=O)n(CC(=O)Nc2ccc(Cl)c(Cl)c2)c(-n2nc(C)cc2C)n1	Tau fibril FP inconclusive (no result: HPGD block, KDM4E inh, ALDH1A1 block)
C[C@@H](C(=O)Nc1ccc2ccccc2c1)[C@H]1C[C@]1(C)[C@H](NC(=O)c1cnccn1)c1ccccc1	ALDH1A1 block 11µM
O=C(N/N=C/c1cc([N+](=O)[O-])ccc1O)Nc1ccccc1	Tau ThT inhib inconclusive, KDM4E inh 28.2µM (no result: HPGD block)
O=C(NNC1CC(=O)N(c2ccc3c(c2)OCCO3)C1=O)c1ccccc1 (stereo not given)	none
COCCCNC(=S)N/N=C/c1ccccc1O	KDM4E inh 28µM, ALDH1A1 block inconclusive (no result: HPGD block)
O=C(c1ccc(S(=O)(=O)NCC2CCCO2)cc1)N1CCN(c2cccc(Cl)c2)CC1 (stereo not given)	none (no result: HPGD block)
O=C(CSc1nc2cc(Cl)ccc2o1)N1CCOCC1	none
O=C1CC(N2CCCCCC2)C(=O)N1c1ccc(F)cc1 (stereo not given)	Tau ThT inhib inconclusive, ALDH1A1 block 13µM (no result: HPGD block)
Cc1ccc(C2Nc3ccccc3-c3nc4ccccc4n32)o1 (stereo not given)	HPGD block inconclusive, Tau ThT inhib inconclusive, ALDH1A1 block inconclusive, Tau fluor cs 32µM[quencher], Tau fibril FP inconclusive
COc1ccccc1OCCC(=O)OCC(=O)c1[nH]c(C)c(C(C)=O)c1C	Tau ThT inhib inconclusive, ALDH1A1 block 25.1µM (no result: HPGD block)
COC(=O)c1cccc(-c2ccc(/C=N/N3C(=O)C4C5C=CC(C6CC56)C4C3=O)o2)c1 (stereo not given)	KDM4E inh inconclusive, ALDH1A1 block 14µM (no result: HPGD block)
Cc1cc2cc(CNC(=O)CCC(=O)O)ccc2[nH]1	ALDH1A1 block 28µM
COc1ccc(CN(C)C(=O)CCl)cc1	ALDH1A1 block 0.5µM (no result: HPGD block)
COc1cc(/C=N/Nc2ccc(F)cc2F)cc(OC)c1O	Tau ThT inhib inconclusive, KDM4E inh 7.9µM, ALDH1A1 block inconclusive, Tau fluor cs inconclusive
Cc1cc(/C=C2/C(=O)NN(c3ccccc3)C2=O)c(C)n1-c1cccc(O)c1	HPGD block inconclusive, Tau ThT inhib 13µM, KDM4E inh inconclusive, ALDH1A1 block inconclusive, Tau fluor cs inconclusive
O=C(C1CCN(C2CC(=O)N(c3cccc(Cl)c3)C2=O)CC1)N1CCCCCC1 (stereo not given)	ALDH1A1 block 20µM
CC(NC(=O)COC(=O)[C@@H]1CCCN1S(=O)(=O)c1ccccc1F)C12CC3CC(CC(C3)C1)C2 (stereo not given in full)	ALDH1A1 block inconclusive
CC1CCCCN1S(=O)(=O)c1ccc(C(=O)Nc2ccccc2-c2nc3ccccc3s2)cc1 (stereo not given)	HPGD block inconclusive
COc1ccc(/C=C2\CC/C(=C\c3ccc(OC)c(OC)c3)C2=O)cc1OC	Tau ThT inhib inconclusive
O=S(=O)(c1c(Cl)sc(Cl)c1Br)N1CCCC1	ALDH1A1 block 14µM (no result: HPGD block)
CCN(CC)CCCN1C(=O)C(=O)/C(=C(/O)c2ccc3c(c2)OCCO3)C1c1ccc(C)o1 (stereo not given)	ALDH1A1 block 25.1µM
[N-]=C=C1C(=S)NC(=O)[C@H]([n+]2ccccc2)[C@H]1c1ccc(Cl)cc1	Tau ThT inhib inconclusive, KDM4E inh inconclusive, ALDH1A1 block 14µM (no result: HPGD block)
Cc1ccc(N(C)C)cc1	ALDH1A1 block inconclusive (no result: Tau ThT inhib, KDM4E inh, Tau fluor cs, Tau fibril FP)
O=C(CSc1nccn1Cc1ccc(F)cc1)NCc1ccco1	none (no result: HPGD block, KDM4E inh, ALDH1A1 block)
Cc1ccc(N=N/C(=C\O)C(=O)c2ccncc2)cc1	Tau ThT inhib 28µM, ALDH1A1 block 4µM
Cc1ccccc1C(=O)Nc1nnc(S(=O)(=O)N2CCCCCC2)s1	Tau ThT inhib 14µM (no result: HPGD block, KDM4E inh, ALDH1A1 block)
COc1ccc(-n2c(=O)c3sc4ccccc4c3n(Cc3ccccc3C)c2=O)cc1OC	none (no result: HPGD block, KDM4E inh, ALDH1A1 block)
CNC(=O)c1nnsc1S(=O)(=O)c1ccc(Cl)cc1	ALDH1A1 block 2µM (no result: HPGD block)
